Drawing on ChEMBL document CHEMBL1961873, “Compounds: GSK PKIS; Assays: Nanosyn kinase panel” (2012), this text covers inhibition for 19 compounds.

Experiment [1] deals with Epidermal growth factor receptor (Homo sapiens), P00533 [T790M]. To be noted: at 1 µM.
Experiment [2] has as its system Epidermal growth factor receptor (Homo sapiens), P00533 [L858R,T790M]. To be noted: at 0.1 µM.
Experiment [3] has the same test system. To be noted: at 1 µM.
In experiment [4] the target is Ephrin type-A receptor 2 (Homo sapiens) (UniProt P29317). To be noted: at 0.1 µM.
Experiment [5] shares this target. To be noted: at 1 µM.
Experiment [6] concerns the target T1, Ephrin type-A receptor 3 (Homo sapiens) (UniProt P29320).
T1 sequence (whole entry): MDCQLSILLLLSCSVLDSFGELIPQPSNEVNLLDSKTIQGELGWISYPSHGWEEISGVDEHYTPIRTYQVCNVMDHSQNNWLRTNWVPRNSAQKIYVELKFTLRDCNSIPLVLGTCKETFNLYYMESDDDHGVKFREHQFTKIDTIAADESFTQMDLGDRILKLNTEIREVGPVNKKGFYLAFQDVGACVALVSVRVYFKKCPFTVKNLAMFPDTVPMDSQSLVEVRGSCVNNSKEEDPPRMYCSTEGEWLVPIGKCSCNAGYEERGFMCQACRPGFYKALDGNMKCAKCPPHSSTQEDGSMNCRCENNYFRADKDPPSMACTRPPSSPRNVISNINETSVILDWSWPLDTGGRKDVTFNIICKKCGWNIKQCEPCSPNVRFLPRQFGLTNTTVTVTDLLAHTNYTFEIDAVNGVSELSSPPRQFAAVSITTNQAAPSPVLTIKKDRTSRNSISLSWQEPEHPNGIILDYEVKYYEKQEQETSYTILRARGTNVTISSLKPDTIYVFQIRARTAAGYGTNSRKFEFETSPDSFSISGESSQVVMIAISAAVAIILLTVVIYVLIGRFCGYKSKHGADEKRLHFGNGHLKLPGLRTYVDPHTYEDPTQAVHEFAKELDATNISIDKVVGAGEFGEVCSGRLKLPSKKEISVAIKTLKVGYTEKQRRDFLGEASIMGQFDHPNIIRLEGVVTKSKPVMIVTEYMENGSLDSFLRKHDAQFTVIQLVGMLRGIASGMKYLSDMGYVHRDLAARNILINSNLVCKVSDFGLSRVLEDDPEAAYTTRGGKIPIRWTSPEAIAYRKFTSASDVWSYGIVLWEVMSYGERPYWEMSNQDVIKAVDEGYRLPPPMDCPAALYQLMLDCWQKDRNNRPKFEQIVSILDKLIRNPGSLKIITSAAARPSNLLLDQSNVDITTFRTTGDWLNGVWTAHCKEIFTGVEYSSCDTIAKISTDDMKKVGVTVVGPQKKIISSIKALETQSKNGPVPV
To be noted: at 0.1 µM.

Experiment [7] addresses T1, Ephrin type-A receptor 3 (Homo sapiens). To be noted: at 1 µM.
Experiment [8] concerns the target Ephrin type-A receptor 4 (Homo sapiens) (UniProt P54764). To be noted: at 0.1 µM.
Experiment [9] has the same target. To be noted: at 1 µM.
The target in experiment [10] is T2, Ephrin type-B receptor 2 (Homo sapiens) (UniProt P29323).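 Further: reported as mean inhibition of EPHB2, from the GSK PKIS dataset.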
T2 sequence (whole entry): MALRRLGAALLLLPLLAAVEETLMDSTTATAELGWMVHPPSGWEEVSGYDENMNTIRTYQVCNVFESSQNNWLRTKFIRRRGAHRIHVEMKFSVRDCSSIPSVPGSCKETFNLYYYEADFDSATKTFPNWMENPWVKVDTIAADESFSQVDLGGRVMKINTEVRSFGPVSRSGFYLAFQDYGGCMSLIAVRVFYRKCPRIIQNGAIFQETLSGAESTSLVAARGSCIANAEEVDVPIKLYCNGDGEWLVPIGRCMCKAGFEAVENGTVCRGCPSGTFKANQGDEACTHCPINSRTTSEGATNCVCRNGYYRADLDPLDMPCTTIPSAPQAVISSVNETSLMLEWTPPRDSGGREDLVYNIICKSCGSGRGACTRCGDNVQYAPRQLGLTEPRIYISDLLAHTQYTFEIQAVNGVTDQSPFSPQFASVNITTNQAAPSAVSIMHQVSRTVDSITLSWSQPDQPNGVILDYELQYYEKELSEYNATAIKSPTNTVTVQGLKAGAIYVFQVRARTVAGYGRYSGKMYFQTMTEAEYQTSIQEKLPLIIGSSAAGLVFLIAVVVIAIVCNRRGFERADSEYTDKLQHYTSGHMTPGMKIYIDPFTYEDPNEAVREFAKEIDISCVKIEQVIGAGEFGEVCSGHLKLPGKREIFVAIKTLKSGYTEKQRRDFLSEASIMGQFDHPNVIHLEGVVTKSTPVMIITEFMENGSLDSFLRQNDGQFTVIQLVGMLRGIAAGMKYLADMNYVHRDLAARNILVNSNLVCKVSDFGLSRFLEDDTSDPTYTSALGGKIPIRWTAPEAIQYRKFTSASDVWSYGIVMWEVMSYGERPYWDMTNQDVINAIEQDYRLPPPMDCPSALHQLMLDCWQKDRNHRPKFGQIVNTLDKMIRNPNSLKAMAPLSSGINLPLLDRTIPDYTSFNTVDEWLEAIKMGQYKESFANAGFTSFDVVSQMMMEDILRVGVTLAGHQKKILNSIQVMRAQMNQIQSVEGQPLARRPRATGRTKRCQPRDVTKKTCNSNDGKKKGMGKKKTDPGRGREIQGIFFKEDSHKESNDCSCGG
To be noted: at 0.1 µM.

Chain of Ephrin type-A receptor 2 (Homo sapiens) (P29317 whole entry): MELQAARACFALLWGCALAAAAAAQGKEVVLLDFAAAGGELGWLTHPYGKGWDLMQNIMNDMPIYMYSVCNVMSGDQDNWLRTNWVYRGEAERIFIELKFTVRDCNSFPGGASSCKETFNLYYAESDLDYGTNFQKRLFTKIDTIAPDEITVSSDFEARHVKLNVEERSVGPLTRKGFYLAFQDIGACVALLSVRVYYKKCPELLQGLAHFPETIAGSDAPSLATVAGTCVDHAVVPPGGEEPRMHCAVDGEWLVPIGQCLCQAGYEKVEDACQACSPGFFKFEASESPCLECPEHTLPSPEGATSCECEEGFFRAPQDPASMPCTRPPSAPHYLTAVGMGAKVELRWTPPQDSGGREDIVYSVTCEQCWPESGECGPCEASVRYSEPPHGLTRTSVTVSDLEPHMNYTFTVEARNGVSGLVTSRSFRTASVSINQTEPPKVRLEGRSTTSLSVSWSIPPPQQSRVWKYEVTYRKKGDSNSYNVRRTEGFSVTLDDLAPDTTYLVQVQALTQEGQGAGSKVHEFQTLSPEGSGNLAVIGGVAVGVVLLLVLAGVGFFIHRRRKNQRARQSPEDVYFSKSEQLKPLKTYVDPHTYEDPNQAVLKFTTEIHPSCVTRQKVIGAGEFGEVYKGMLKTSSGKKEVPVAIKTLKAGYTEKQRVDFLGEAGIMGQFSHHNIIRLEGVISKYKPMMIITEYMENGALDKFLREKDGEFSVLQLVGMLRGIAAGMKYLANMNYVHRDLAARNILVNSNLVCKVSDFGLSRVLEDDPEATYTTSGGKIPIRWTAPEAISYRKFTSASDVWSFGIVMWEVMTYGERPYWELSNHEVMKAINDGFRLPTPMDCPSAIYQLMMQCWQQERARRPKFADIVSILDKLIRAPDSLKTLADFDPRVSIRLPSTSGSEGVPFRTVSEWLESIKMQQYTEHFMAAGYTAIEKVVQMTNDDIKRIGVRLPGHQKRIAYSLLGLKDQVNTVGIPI
Chain of Epidermal growth factor receptor (Homo sapiens), P00533 [L858R,T790M] (P00533 whole entry T790M/L858R, looked up): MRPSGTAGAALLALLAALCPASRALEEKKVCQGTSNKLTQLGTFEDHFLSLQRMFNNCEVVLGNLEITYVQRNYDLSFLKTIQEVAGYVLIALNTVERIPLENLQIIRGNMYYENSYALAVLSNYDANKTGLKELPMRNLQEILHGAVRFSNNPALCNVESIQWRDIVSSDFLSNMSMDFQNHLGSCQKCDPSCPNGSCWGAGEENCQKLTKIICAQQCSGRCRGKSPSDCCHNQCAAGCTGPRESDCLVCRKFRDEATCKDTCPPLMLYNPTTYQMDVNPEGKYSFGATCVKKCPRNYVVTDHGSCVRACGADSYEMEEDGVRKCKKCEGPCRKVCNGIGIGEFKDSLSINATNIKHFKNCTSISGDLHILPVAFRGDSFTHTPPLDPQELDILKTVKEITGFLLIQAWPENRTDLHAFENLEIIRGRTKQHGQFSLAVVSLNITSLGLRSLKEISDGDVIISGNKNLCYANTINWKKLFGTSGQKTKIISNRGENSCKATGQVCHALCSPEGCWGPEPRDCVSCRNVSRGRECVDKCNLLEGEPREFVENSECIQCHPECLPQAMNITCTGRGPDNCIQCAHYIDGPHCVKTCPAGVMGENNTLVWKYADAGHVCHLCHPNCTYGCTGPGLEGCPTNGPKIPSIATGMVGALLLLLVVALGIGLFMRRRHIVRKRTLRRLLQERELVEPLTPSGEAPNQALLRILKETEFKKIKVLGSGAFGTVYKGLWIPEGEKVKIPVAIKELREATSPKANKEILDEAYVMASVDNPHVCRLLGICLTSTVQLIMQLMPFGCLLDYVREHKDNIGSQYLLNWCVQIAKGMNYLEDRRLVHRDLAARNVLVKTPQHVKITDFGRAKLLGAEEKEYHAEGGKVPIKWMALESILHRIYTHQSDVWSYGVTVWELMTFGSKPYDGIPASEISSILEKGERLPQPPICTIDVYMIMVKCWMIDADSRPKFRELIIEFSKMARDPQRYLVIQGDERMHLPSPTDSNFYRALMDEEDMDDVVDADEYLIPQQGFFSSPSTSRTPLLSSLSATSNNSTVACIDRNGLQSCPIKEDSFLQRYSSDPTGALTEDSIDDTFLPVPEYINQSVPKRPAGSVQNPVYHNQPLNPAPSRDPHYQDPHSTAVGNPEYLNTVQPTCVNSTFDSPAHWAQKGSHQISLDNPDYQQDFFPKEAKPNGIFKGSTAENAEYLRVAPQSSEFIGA
Chain of Epidermal growth factor receptor (Homo sapiens), P00533 [T790M] (P00533 whole entry T790M): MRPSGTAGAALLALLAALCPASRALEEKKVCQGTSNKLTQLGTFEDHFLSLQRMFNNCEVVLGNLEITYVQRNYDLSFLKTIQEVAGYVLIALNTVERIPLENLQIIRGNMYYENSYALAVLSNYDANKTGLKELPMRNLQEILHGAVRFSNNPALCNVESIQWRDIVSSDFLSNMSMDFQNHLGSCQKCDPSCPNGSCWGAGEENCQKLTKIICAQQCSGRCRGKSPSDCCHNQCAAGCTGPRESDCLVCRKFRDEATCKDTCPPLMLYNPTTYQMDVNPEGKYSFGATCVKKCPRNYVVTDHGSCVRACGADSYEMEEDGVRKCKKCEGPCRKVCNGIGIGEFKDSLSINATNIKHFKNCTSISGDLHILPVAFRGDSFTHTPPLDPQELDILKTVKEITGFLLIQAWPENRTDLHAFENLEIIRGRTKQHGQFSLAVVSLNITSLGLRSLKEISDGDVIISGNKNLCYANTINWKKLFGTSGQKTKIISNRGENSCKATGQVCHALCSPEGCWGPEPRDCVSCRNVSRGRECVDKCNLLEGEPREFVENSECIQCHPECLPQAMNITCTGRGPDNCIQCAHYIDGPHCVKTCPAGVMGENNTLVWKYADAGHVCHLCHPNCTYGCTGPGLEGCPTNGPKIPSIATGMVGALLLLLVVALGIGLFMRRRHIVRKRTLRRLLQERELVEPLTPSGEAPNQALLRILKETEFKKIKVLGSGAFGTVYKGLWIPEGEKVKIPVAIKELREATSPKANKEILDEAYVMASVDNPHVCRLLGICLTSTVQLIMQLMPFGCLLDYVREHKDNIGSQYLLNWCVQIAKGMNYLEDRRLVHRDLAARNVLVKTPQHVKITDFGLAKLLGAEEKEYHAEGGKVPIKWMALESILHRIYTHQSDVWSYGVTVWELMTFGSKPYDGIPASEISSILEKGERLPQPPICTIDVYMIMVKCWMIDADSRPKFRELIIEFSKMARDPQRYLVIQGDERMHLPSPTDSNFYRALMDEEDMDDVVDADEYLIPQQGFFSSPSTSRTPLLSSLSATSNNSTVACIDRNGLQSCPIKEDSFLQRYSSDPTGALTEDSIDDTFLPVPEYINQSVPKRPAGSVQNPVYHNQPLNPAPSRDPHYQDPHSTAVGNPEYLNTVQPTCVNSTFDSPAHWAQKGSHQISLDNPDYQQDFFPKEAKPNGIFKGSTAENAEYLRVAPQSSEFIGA
Chain of Ephrin type-A receptor 4 (Homo sapiens) (P54764 whole entry): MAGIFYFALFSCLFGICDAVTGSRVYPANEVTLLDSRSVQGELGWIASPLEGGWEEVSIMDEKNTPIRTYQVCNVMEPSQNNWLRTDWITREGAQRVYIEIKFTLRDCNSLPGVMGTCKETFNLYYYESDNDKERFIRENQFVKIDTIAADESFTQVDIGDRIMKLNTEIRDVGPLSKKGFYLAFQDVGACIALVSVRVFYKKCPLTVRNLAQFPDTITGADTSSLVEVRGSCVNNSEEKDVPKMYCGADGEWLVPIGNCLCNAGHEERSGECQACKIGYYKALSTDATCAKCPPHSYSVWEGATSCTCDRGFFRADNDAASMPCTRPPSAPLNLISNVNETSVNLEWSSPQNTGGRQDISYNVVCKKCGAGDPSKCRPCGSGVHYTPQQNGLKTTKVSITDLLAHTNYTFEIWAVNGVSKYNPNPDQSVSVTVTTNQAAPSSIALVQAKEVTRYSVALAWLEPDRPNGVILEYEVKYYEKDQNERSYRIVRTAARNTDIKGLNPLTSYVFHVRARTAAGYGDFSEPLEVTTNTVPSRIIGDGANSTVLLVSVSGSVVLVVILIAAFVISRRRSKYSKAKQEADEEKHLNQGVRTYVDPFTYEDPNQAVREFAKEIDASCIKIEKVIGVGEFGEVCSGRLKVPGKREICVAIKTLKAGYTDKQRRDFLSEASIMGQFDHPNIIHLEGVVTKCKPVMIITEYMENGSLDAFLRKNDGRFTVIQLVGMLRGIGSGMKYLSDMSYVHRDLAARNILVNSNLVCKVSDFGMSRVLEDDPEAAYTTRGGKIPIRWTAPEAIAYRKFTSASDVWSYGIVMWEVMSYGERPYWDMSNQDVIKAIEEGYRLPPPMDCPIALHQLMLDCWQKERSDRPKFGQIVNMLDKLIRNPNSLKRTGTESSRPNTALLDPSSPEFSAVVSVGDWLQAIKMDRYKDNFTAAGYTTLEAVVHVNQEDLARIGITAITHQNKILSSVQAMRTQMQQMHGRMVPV

As to `NS(=O)(=O)c1ccc(N/N=C2\C(=O)Nc3ccc(C(=O)NCc4ccncc4)cc32)cc1`, the inhibition was found to be 5.2% in experiment [1]; 0.1% in experiment [2]; 2.72% in [3]; 1.72% in [4]; 1.75% in experiment [5]; 4.4% in experiment [6]. In addition, the inhibition in experiment [7] worked out at 3.58%; in experiment [8], 8.7%; in experiment [9], 15%; in experiment [10], 4.03%.

For the compound `Cc1cc(O)cc(C)c1/C=C/c1cncc(C(=O)OC(C)(C)C)c1`, the inhibition is 2.69% in experiment [1]; 2.41% in [2]; 0.87% in [3]; 16.6% in experiment [4]; 60.8% in [5]; 11.2% in experiment [6]. Moreover, the inhibition came out at 22.4% in experiment [7], 31.1% in [8], 80.6% in experiment [9] and 23% in experiment [10].

With `CN(C)CCNC(=O)Nc1ccc(N(C)c2ccnc(Nc3ccc(CS(C)(=O)=O)cc3)n2)cc1`, the inhibition in experiment [1] stood at 1.68%; in [2] it was 4.53%; in [3], 6.61%; in experiment [4], 2.63%; in [5], 1.36%; in [6] it was 3.79%. In addition, the inhibition in experiment [7] is 4.33%; in experiment [8], 6.86%; in experiment [9], 6.65%; in [10], 10.6%.

As to `CC1=C(C(=O)Nc2ccc3[nH]nc(C)c3c2)C(c2ccc(C(F)(F)F)cc2)CC(=O)N1` (stereo not given), the inhibition in [1] was -0.09%; in experiment [2], 3.65%; in experiment [3], -0.97%; in experiment [4], 2.9%; in [5], 2.18%; in [6], 2.71%. In addition, the inhibition in [7] was 2.28%; in experiment [8], 5.51%; in [9] it was 5.67%; in [10] it was 5.5%.

Turning to `O=C1Nc2ccccc2/C1=C1\CCc2cc(O)ccc21`, the inhibition in experiment [1] is 2.73%; in [2] it was 1.8%; in experiment [3] it was 4.76%; in [4], 2.66%; in experiment [5] it was 2%; in experiment [6], 6.06%. Further, the inhibition turned out to be 4.39% in experiment [7], 7.97% in [8], 3.3% in [9] and 3.53% in experiment [10].

As for `COc1c(C(N)=O)cc(-c2ccc(Cl)cc2)cc1-c1ccc(S(N)(=O)=O)cc1`, the inhibition in [1] was 3.77%; in experiment [2], -1.73%; in experiment [3], 0.63%; in experiment [4] it was 1.79%; in experiment [5] it was 1.53%; in experiment [6], 3.06%. Further, the inhibition was 4.11% in experiment [7], 8.42% in experiment [8], 10.1% in experiment [9] and 8.67% in experiment [10].

Regarding `CCS(=O)(=O)c1ccc(OC)c(Nc2ncc(-c3cccc(C(C)=O)c3)o2)c1`, the inhibition was determined as 4.71% in [1]; 1.19% in experiment [2]; 7.18% in [3]; 3.84% in experiment [4]; 2.23% in experiment [5]; 3.51% in experiment [6]. The inhibition in experiment [7] is 6.85%; in experiment [8], 9.55%; in experiment [9] it was 16.9%; in [10], 9.45%.

As to `CN1CCC(n2cnc(-c3ccc(F)cc3)c2-c2ccnc(NCCO)n2)CC1`, the inhibition is 4.06% in [1]; 1.79% in experiment [2]; 5.98% in [3]; 2.31% in experiment [4]; -0.04% in experiment [5]; 5.3% in experiment [6]. The inhibition in experiment [7] was 5.33%; in [8], 7.76%; in [9], 14.7%; in experiment [10] it was 8.26%.

`CC(C)c1ccc(-c2cc(-c3c[nH]nc3-c3ccccn3)ccn2)cc1`: the inhibition was 0.59% in [1]; -1.17% in experiment [2]; -2.79% in [3]; -1.11% in experiment [4]; -2.27% in experiment [5]; 2.58% in [6]. The inhibition in [7] came to 5.79%; in experiment [8] it was 6.74%; in experiment [9] it was 4.1%; in experiment [10], 7.84%.

On to `Cc1ccc(-c2cc3c(NC(=O)C4CC4)ncnc3o2)cc1`, for which the inhibition turned out to be 0.67% in experiment [1]; 1.96% in experiment [2]; 5.94% in [3]; 3.08% in experiment [4]; 7.49% in [5]; 3.73% in experiment [6]. Also, the inhibition in [7] amounted to 5.51%; in experiment [8], 8.88%; in experiment [9], 20.5%; in experiment [10], 9.13%.

`Cc1nnc(-c2cccc(-c3ccc(C(=O)NCC4CC4)cc3)c2)o1`: the inhibition in experiment [1] is 4.56%; in experiment [2] it was 2.93%; in experiment [3] it was 3.63%; in [4] it was 1.56%; in experiment [5], 0.66%; in experiment [6], 5.76%. In addition, the inhibition in [7] worked out at 6.16%; in experiment [8] it was 11.3%; in experiment [9] it was 10.8%; in experiment [10], 11.1%.

For the compound `CCCNc1cccc(-n2ncc3c(N/N=C/c4ccncc4)ncnc32)c1`, the inhibition in experiment [1] turned out to be 5.14%; in experiment [2] it was 1.81%; in experiment [3] it was 2.7%; in [4] it was 3.57%; in [5], 5.31%; in experiment [6], 3.09%. Besides, the inhibition is 3.12% in [7], 4.65% in [8], 17.4% in experiment [9] and -1.54% in experiment [10].

For the compound `Cn1c(-c2nonc2N)nc2cnccc21`, the inhibition is 0.67% in [1]; -1.07% in experiment [2]; -0.94% in experiment [3]; 1.97% in experiment [4]; 1.07% in experiment [5]; 6.89% in experiment [6]. The inhibition in experiment [7] was 4.47%; in experiment [8], 7.88%; in [9] it was 4.19%; in experiment [10], 4.59%.

Take `COc1cc(N2CCN(C(C)C)CC2)ccc1Nc1nc(Nc2cccc(F)c2C(=O)O)c2cc[nH]c2n1`: the inhibition is 24.9% in [1]; 9.68% in [2]; 48.9% in [3]; 0.65% in experiment [4]; -0.38% in experiment [5]; 2.98% in [6]. Moreover, the inhibition in experiment [7] came to 6.01%; in experiment [8] it was 8.47%; in experiment [9], 11.2%; in experiment [10] it was 9.96%.

Regarding `NC(=O)c1ccc2c(-c3ccnc(NCCCO)n3)c(-c3ccc(F)cc3)nn2c1`, the inhibition in [1] was found to be 2.72%; in experiment [2], 4.41%; in experiment [3], 6.91%; in [4], 2.54%; in experiment [5], 7.54%; in experiment [6], 5.24%. In addition, the inhibition in [7] is 7.21%; in experiment [8], 11.8%; in [9], 29.7%; in [10], 9.21%.

On to `CNC(=O)c1ncccc1Nc1nc(Nc2cc3c(cc2OC)CCCN3C(=O)CN(C)C)nc2[nH]ccc12`, for which the inhibition in [1] is 54.4%; in experiment [2], 43.7%; in experiment [3] it was 80.5%; in [4], 0.62%; in experiment [5], 0.22%; in experiment [6], 5.44%. Also, the inhibition in experiment [7] came out at 5.06%; in experiment [8], 7.88%; in [9] it was 7.89%; in experiment [10], 8.66%.

As to `CCn1c(-c2nonc2N)nc2cncc(C(=O)NCCNC)c21`, the inhibition in experiment [1] is 4.6%; in experiment [2], 1.4%; in experiment [3], 5.19%; in experiment [4], 0.81%; in experiment [5] it was -0.9%; in experiment [6], 1.15%. Further, the inhibition came to 5.09% in [7], 7.32% in [8], 10.1% in [9] and 12.1% in experiment [10].

Take `FC(F)(F)CNc1nccc(-c2cnn3ncccc23)n1`: the inhibition in experiment [1] was 0.02%; in [2] it was -1.87%; in experiment [3], 1.32%; in experiment [4], 0.5%; in experiment [5] it was -1.3%; in experiment [6] it was 3.4%. Further, the inhibition is 4.73% in experiment [7], 5.82% in experiment [8], 7.58% in experiment [9] and 5.3% in experiment [10].

Consider `Fc1cccc(COc2ccc(Nc3ncncc3C#Cc3ccccc3)cc2Cl)c1`, for which the inhibition in experiment [1] amounted to 3.85%; in experiment [2] it was 3.98%; in [3], 5.02%; in experiment [4], 4.2%; in experiment [5], 0.3%; in experiment [6] it was 4.46%. Further, the inhibition was determined as 4.68% in experiment [7], 9.27% in experiment [8], 13.1% in experiment [9] and 8.04% in experiment [10].
